Dicer processing: inhibitors of Dicer pre-microRNA processing, primary screen, biochemical, cat-ELCCA, chemiluminescence; Endoribonuclease Dicer (Homo sapiens), Q9UPY3; cat-ELCCA pre-miR-21 Dicer processing; hits give high values; z-score at 25 µM; hit rate 6% among 47,000; AID 1347074, 2019; in the data active = z-score above about 3, passing the limit was not always enough;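 also: plate controls were vehicle for no effect and no enzyme for full effect; higher signal means more uncleaved substrate so more Dicer inhibition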
Starred values were filed as active, the others as inactive. The entries come from a sample that favours hits as a whole.

SMILES | Dicer processing
C=CCOC(=O)c1sc(N2C(=O)c3oc4ccc(C)cc4c(=O)c3C2c2ccc(F)cc2)nc1C (centres undefined) | -0.01
Cc1ccc2cc(-c3noc(-c4cccs4)n3)c(=O)[nH]c2c1 | 0.51
O=C(O)c1cccnc1C(=O)N1CCc2c([nH]c3ccccc23)C1C(F)(F)F (centres undefined) | 0.23
O=C1CC(C(F)(F)F)=Nc2ccccc2N1 | 0.7
CC(NS(=O)(=O)c1ccc(N)cc1)C(=O)O (centres undefined) | -0.74
Nc1cccc(-c2nc3ccccc3[nH]2)c1 | -0.02
O=C1CSCC(=O)N1c1ccccn1 | 7.8*
CC(=O)c1ccc(C#CC(C)(C)O)s1 | -0.68
O=c1oc(-c2ccccc2)nc2sc3c(c12)CCCC3 | 0.54
Cc1oc2cc(O)ccc2c(=O)c1Oc1ccccc1Br | 3.5*
CCCCCCCNC1CC(=O)N(c2ccc(Cl)cc2)C1=O (centres undefined) | -0.55
O=C(CSc1n[nH]c(-c2ccccc2Cl)n1)c1ccc(O)c(O)c1 | 4.9*
Cc1cccc(Oc2coc3cc(OC(=O)c4ccncc4)ccc3c2=O)c1 | 28*
O=[N+]([O-])c1cc(-c2cnc3ccccc3n2)ccc1Sc1ccc(Cl)cc1 | -0.9
Cc1nn(-c2ccccc2)cc1/C=N/Nc1nc2ccccc2s1 | 2.2
CSc1ccc(-c2c(-c3cccs3)cc(-c3ccc(Cl)cc3)n2C)cc1 | 0.36
CCOc1ccc(C2C3=C(CC(C)(C)CC3=O)OC3=C2C(=O)CC(C)(C)C3)cc1 | 0.37
CCCN1CCCC(NC(=S)Nc2ccc(Br)cc2C)C1 (centres undefined) | 1.2
Cc1ccc(-c2nc(NCCCN(C)C)c3ccccc3n2)cc1 | 7.8
CCC(O)(c1ccccc1)c1ccccc1N (centres undefined) | -4.4
c1ccc(CCN2CN(Cc3cccnc3)Cn3c2nc2ccccc23)cc1 | -0.97
Nc1cccc(C(=O)CC2(O)C(=O)Nc3ccc(Br)cc32)c1 (centres undefined) | -0.57
CC(=O)Oc1ccc2oc(=O)sc2c1 | -1.2
CCc1ccc2[nH]c3sc(C)nc3c2c1 | -1.4
Cc1ccc(-c2n[nH]c(=S)c3ccccc23)cc1S(=O)(=O)N1CCN(C)CC1 | 0.77
SMILES | Dicer processing
Cc1cccc(C(c2c[nH]c3ccccc23)c2c[nH]c3ccccc23)c1O | 1.2
O=c1ccccn1CCOc1ccc(Cl)cc1 | 1
N#Cc1c(-c2ccc(Cl)cc2)cc(-c2ccccc2)[nH]c1=S | 3.8*
Cc1ccc(O)c(C2=NN3C(C2)c2cc(Br)ccc2OC3c2cccnc2)c1 (centres undefined) | 5.2
CCNC(=O)C(Cc1ccccc1)NC(=O)OC(C)(C)C (centres undefined) | -0.56
O=[N+]([O-])c1cccnc1Sc1ssc(=S)c1-c1ccccc1 | -0.86
CC(=O)NC(Nc1ccc(C)cc1)(C(F)(F)F)C(F)(F)F | -0.8
FC(F)(F)c1nnc(Nc2cccnc2)s1 | 0.07
COc1cc2c(cc1OC)-c1c(C#N)c(-c3ccc(Cl)cc3)c(C(=O)c3cccs3)n1CC2 | -0.34
O=C(CCc1ccncc1)NNC(=O)N1Cc2ccccc2Oc2ccc(Cl)cc21 | 3.1*
FC(F)(F)c1cccc(Nc2cc(-c3ccccc3)nc3ncnn23)c1 | 0.54
C=CCNC(=S)NNC(=O)CN1c2ccccc2Sc2ccccc21 | 2
O=C(O)c1ccc(S(=O)(=O)Nc2ccc3oc4c(c3c2)C(=O)CCC4)cc1 | 0.94
Clc1ccc(/C=N/Nc2nc3c(Cl)cc(Cl)cc3s2)cc1 | -0.37
CSC1=NCCN1CC(=O)c1ccc(C)cc1 | -1.8
CSc1nn2c(=O)c(Cc3ccccc3)nnc2s1 | 3.2*
CCSc1nc2ccccc2nc1SCC | -0.16
CCCCCn1c(C2CC(=O)N(c3ccccc3)C2)nc2ccccc21 (centres undefined) | 5.3*
ONC(=Nc1ccccc1F)c1cccnc1 | -0.61
COc1ccc(OCCC(=O)N/N=C/C=C/c2ccccc2)cc1 | 0.85
CCOc1ccccc1C1C(C(=O)OCc2ccccc2)=C(C)NC2=C1C(=O)CC(C)(C)C2 (centres undefined) | -0.36
COc1cccc(CNc2cnc3ccccc3c2)c1O | 4.5*
O=C(NC(=O)N1CCSC1)c1ccccc1Cl | 0.88
CSc1cccc(N2C(=O)CC3(CCCC3)CC2=O)c1 | -1.6
Nc1ncnc2sc3c(c12)CCCC3 | -0.7
SMILES | Dicer processing
Cc1ccc(C2CC(C(F)(F)F)n3nc(C(=O)N(C)Cc4c(C)nn(C)c4C)cc3N2)cc1 (centres undefined) | 0.02
COc1ccc(CCNC(=O)c2nc3ccccc3c(=O)n2NC(=O)Nc2c(Cl)cccc2Cl)cc1OC | 0.02
Nc1nonc1-c1nc2ccccc2n1Cc1ccccc1Cl | 0.88
COc1c(-c2ccccc2)oc2ccccc2c1=O | 0.68
CS/C(=C(/C#N)S(=O)(=O)C(C)C)N1CCCC1 | -1.2
c1ccc2oc(-c3ccc(-c4nc5ccccc5o4)cc3)nc2c1 | 2
O=C(N/C=C/c1ccsc1)Nc1cccc(Cl)c1 | 1.7
O=C(Nc1ccc(S(=O)(=O)Nc2ncccn2)cc1)c1cc2ccccc2o1 | 0.46
COc1ccc(-c2c(C(F)(F)F)oc3cc(OC(=O)c4ccncc4)ccc3c2=O)cc1OC | 1.5
CCCC1=C(C(=O)OCC)C(c2ccc(O)cc2)n2c(nc3ccccc32)N1 (centres undefined) | 3.6*
CC(C)C1Oc2ccccc2C2CC(c3ccccc3O)=NN21 (centres undefined) | 5.6*
Cc1cccn2c(=O)c(NC(=O)c3ccc(Cl)cc3)cnc12 | 0.05
COc1ccc(-c2noc(CSc3nc4ccccc4[nH]3)n2)cc1OC | 3.2*
COC(=O)C1=C(C)NC2=C(C(=O)CCC2)C1c1ccccn1 (centres undefined) | 3.3*
COc1ccc(-c2nnc(SCCC(=O)O)n2C)cc1 | 0.07
CC1CCN(C(=O)Cn2cnc3c2c(=O)n(C)c(=O)n3C)CC1 | 3.1*
Cn1c(N/N=C/c2ccc(Br)cc2)nc2c1c(=O)n(Cc1cccc(F)c1)c(=O)n2C | 1.6
CC1CCc2c(sc3nnn(CC(=O)NC4CCCCC4)c(=O)c23)C1 (centres undefined) | -0.09
COc1ccc(-c2cc(OC(=O)c3ccccc3C)c3c(C)oc(C)c3c(=O)c2)cc1 | 6.7*
CC1(C)CC(=O)C2=C(C1)N=C1c3ccccc3C(=O)C1C2c1ccc(F)cc1 (centres undefined) | 1
COC(=O)c1cn(CCOc2ccccc2)c2ccccc12 | 3.1*
S=c1[nH]cc(-c2ccc(Cl)cc2)[nH]1 | -1.9
Cc1ccc(CN2C(=O)c3oc4ccc(F)cc4c(=O)c3C2c2ccc(O)cc2)cc1 (centres undefined) | 0.85
Cc1cccc(NS(=O)(=O)c2ccc3c4c(cccc24)C(=O)N3)c1C | -0.37

Compound activity: PubChem BioAssay, Center for Chemical Genomics, University of Michigan
